Only some compounds are listed: those with a hit (about 7.5% of all), similar ones and a draw of the others.
FBPA Giardia inh: blocks Giardia fructose-bisphosphate aldolase activity | Potency, µM (highest dose often 59.6 µM), inactives show at the highest dose activity, negative = inhibition, usual class: inhibitors | purified Giardia FBPA | 290,000 tested, 0.71% active | A8B2U2; note: potency is the fitted concentration of half-maximal effect; nearly all actives have a fitted effect of over 55% in size
Target sequence (A8B2U2 whole entry, looked up): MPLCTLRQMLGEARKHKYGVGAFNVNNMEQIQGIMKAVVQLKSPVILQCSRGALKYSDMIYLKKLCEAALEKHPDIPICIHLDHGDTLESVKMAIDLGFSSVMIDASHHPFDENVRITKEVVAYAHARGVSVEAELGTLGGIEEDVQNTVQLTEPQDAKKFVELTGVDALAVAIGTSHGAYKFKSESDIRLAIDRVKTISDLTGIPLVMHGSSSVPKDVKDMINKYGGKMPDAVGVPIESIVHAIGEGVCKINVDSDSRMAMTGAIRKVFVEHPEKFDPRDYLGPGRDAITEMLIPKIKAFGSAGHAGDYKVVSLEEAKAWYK
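Giardia FBPA (40 nM reagent) was preincubated 10 min at RT with compound (up to 57.5 uM final), then substrate plus GAPDH/TPI/NAD/arsenate coupling system with diaphorase/resazurin was added; resorufin fluorescence (525/598 nm) was read after 20 min.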
VACV mCherry inh: inhibitors of vaccinia virus infection (mCherry reporter signal); Vaccinia virus mCherry reporter infection, fluorescence; Potency, µM (series often up to 36.5 µM), for the others: at the top dose activity change, negative = inhibition, most hits filed as inhibitors; 310,000 tested, 0.63% active; AID 720579; calls by dose curve; tested in A549 cells; note: potency is the fitted concentration of half-maximal effect; nearly all actives have a fitted effect of over 35% in size
HCMV inh: blocks human cytomegalovirus replication. HFF cells, HCMV-luciferase reporter, 72 h; active compounds read low. activity change, negative = inhibition, % at 57.5 µM. 410,000 tested, 4.5% active; in the data active = activity change below about -60%; inconclusive = no clear call, values can overlap the other calls; inactive = above about -39%
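Steps: HFFs plated, 16 h 37C; compounds added; HCMV-luciferase added to MOI 1 PFU/cell; 72 h 37C; OneGlo reagent, 5 min room temperature; luminescence read, normalized to controls.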
HCV inhibitor: HCV inhibition; AID 651820; 340,000 tested, 3.4% active; Huh7.5.1 HCVcc-Cre infection, luciferase reporter, 44 h; Potency, µM (highest dose often 41.8 µM), inactives show top-dose activity change, negative = inhibition, usual class: inhibitors; note: potency is the fitted concentration of half-maximal effect
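HCVcc-Cre virus at an moi near 0.5 was added right after compound to cells cultured 4 h from seeding (1,000 cells/well). Luciferase activity was determined 44 h later, 15 min after substrate addition at RT.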
VACV Venus inh: inhibitors of vaccinia virus (Venus reporter); Vaccinia virus Venus reporter expression, fluorescence; Potency, µM (top dose mostly 36.5 µM), without a hit: at the top dose activity change, negative = inhibition, usual class: inhibitors; 330,000 tested, 0.46% active; AID 720580; calls by dose curve; tested in A549 cells; note: potency is the fitted concentration of half-maximal effect; nearly all actives have a fitted effect of over 30% in size
FMDV inh: blocks foot and mouth disease virus. 410,000 tested, 1.2% active. FMDV antiviral cell-based qHTS. Potency, µM (series often up to 57.9 µM), inactives show at the top dose activity change, negative = inhibition, usual class: inhibitors. AID 1159524; calls by dose curve; tested in HEK293T cells; note: read-out not given here; potency is the fitted concentration of half-maximal effect; nearly all actives have a fitted effect of over 45% in size
An asterisk follows results filed as active; i = inactive; ? = inconclusive; . = no result shown; + = active, no number; [ ] = dose if it differs, or a comment. Unless noted, calls come from the whole dose curve; as a rule, active = well fitted curve in the direction sought with a large enough effect; inconclusive = small, poorly fitted or top-dose-only effect, or another doubt; inactive = no such curve, though single readings can be large; an effect the other way counts as inactive or inconclusive. % is set by controls: 0 for no effect and ±100 for the full control effect.

SMILES | FBPA Giardia inh | VACV mCherry inh | HCMV inh | HCV inhibitor | VACV Venus inh | FMDV inh
Cc1cnc2c(C)cccc2c1C | . | -8% | . | . | 2% | .
CC(C)N(C(=O)[C@H]1C[C@H](CC(=O)NCc2ccco2)C(=O)N2CCc3c([nH]c4cc(-c5ccco5)ccc34)[C@]12C)C(C)C | . | -27% | -13 | ? | ? | 32%
CS(=O)(=O)Nc1cccc(NC(=O)C2Cc3c(-c4ccccc4)ccnc3O2)c1 (stereo not drawn) | . | -30% | 38 | . | ? | ?
Cc1cc(Cl)c(S(=O)(=O)Nc2ccc3c(c2)OCCO3)cc1OCC(=O)NC1CCCCC1 | -1% | . | -70* | -19% | . | ?
Cc1ccc(NC(=O)Cn2c(=O)n(CCC(=O)N3CCc4ccccc4C3)c(=O)c3ccccc32)cc1 | . | -13% | 11 | . | -12% | 4%
O=C(c1cc2nc(-c3ccccc3)cc(C(F)(F)F)n2n1)N1CCCC1 | . | -14% | ? | -10% | -6% | 9%
COc1ccc(S(=O)(=O)N2CCN(C(=S)NCCc3ccccc3)CC2)cc1 | . | i | -1 | . | -10% | 14%
COc1ccc(-c2[nH]ncc2N=Nc2cc(C)cc(C)c2)cc1 | -8% | ? | 10 | 2.2µM* | -30% | -14%
CCN(c1ccccc1)S(=O)(=O)c1cc(C(=O)Nc2ccccc2Cl)ccc1F | 1% | -10% | -63* | ? | -20% | ?
Cc1nc(-c2cccc(NC(=O)c3ccc(-n4nccc4C)cc3)c2)cs1 | . | -15% | 0 | 10µM* | -14% | 22µM*
Cc1cccc(N(CC(=O)NCCSCc2ccc(Cl)cc2)S(C)(=O)=O)c1C | . | ? | -14 | . | -25% | 0%
CCOC(=O)Cc1csc(NC(=S)NC(=O)c2ccc(C)cc2)n1 | ? | . | -96* | -2% | . | -1%
Cc1ccc(OCC(=O)N2N=C(C(F)(F)F)CC2(O)C(C)(C)C)cc1C (stereo not drawn) | -8% | . | -91* | -25% | . | ?
CCCN(Cc1ccc(N(CC)CC)cc1)CC1CC1 | -15% | -29% | -66* | 10µM* | -15% | .
CC(=O)Nc1nc(-c2cccs2)cs1 | -9% | -6% | 38 | -5% | 10% | 42%
CCc1nc2ccc(Br)cc2c(=O)n1-c1ccccc1C(F)(F)F | . | -18% | 6 | ? | -5% | -20%
CCOc1ccccc1NC(=O)c1cc(S(=O)(=O)N2CCOCC2)cn1C | . | i | -15 | . | -17% | ?
CCCCCC(=O)N/N=C/c1ccc([N+](=O)[O-])o1 | -10% | . | -23 | ? | . | -11%
Cc1ccc(CCNC(=O)C2CCN(c3nnc(C)c4c(C)n(-c5ccccc5)nc34)CC2)cc1 | . | -9% | 0 | . | -2% | -12%
CCNc1c([N+](=O)[O-])c(=O)n(CC)c2ccccc12 | 5% | i | -17 | 4% | -18% | 24%
Cc1ccc(C2=NN(S(=O)(=O)c3ccccc3)C(c3ccccc3O)C2)cc1 (stereo not drawn) | -11% | ? | ? | 14µM* | -18% | 43%
CCOC(=O)C1(CC2CCCCO2)CCN(C(=O)Nc2ccccc2SC)CC1 (stereo not drawn) | 2% | -7% | ? | -1% | -1% | 0%
Cc1ccc(-c2onc(C)c2C)cc1S(=O)(=O)Nc1ccc(Cl)cn1 | . | i | 103 | . | -10% | 61%
O=C(Nc1nc(-c2ccc(S(=O)(=O)N3CCCCCC3)cc2)cs1)c1ccccc1 | -2% | . | -73* | ? | . | 11µM*
Cc1ccc(NS(=O)(=O)c2ccc3c(c2)N(C)C(=O)CC(=O)N3C)cc1Cl | . | -6% | -9 | . | -2% | 58%
SMILES | FBPA Giardia inh | VACV mCherry inh | HCMV inh | HCV inhibitor | VACV Venus inh | FMDV inh
CCCCN1C(C(=O)c2ccccc2)=C(OC(=O)CC)c2ccccc2S1(=O)=O | . | ? | -107* | . | ? | 0%
CCCCCCn1ccc(=N)cc1 | 1% | . | -80* | 0.79µM* | ? | 0%
CCCOc1ccc(C(=O)Nc2ccc3oc(-c4ccncc4)nc3c2)cc1 | . | -9% | ? | . | -11% | ?
Cc1[nH]c2ccccc2c1C1(O)C(=O)N(Cc2ccc(Cl)cc2)c2ccccc21 (stereo not drawn) | . | -8% | -99* | . | -9% | -24%
COc1ccc(C(=O)OCC(=O)NC(C)CCc2ccccc2)cc1 (stereo not drawn) | 12% | -1% | -29 | 0% | -10% | -8%
Cc1ccc2[nH]c(CSc3nnc(NC(=O)c4ccccc4C)s3)cc(=O)c2c1 | . | -7% | -74* | . | -22% | ?
Cc1ccccc1N(Cc1cc(=O)[nH]c2ccccc12)C(=O)CCl | -10% | . | -101* | . | . | .
CN1CCC(NC(=O)c2cc(-c3cccc(Br)c3)nc3ccccc23)CC1 | 2% | -1% | -30 | 11µM* | -21% | -5%
CC(C)C[C@@H](CC(=O)N[C@@H](CCCN)CC(=O)N[C@@H]1CCNC[C@H]1C(=O)N[C@H](CC(=O)N[C@@H](CCC(=O)O)CC(=O)O)Cc1ccccc1)NC(=O)[C@@H]1CCCC[C@H]1N | -28% | . | . | . | . | .
COc1ccc2c(c1)c(/C=N/Nc1nc3ccccc3[nH]1)c(C)n2C | -14% | ? | -101* | ? | -22% | ?
O=C(N/N=C/c1ccc(-c2ccc(S(=O)(=O)Nc3ncccn3)cc2)o1)c1cc2ccccc2cc1O | -2% | 3%[1.46 µM] | -101* | -9% | -11% | 2%
CCOc1ccc(NCc2cccn2-c2nnc(N3CCC(C(=O)NCCCN4CC(C)CC(C)C4)CC3)s2)cc1 (stereo not drawn) | -7% | ? | -85* | ? | ? | 0%
Cc1csc(NC(=O)C2COc3ccccc3O2)n1 (stereo not drawn) | 2% | . | 25 | -19% | 1% | 13µM*
N#C/C(=C(/O)CCl)c1nc2ccccc2[nH]1 | ? | ? | -70* | ? | ? | 35µM*
COc1ccc(C(C)=O)cc1CC1(C)C(=O)Nc2ccc(OC(F)(F)F)cc21 (stereo not drawn) | . | -15% | -2 | . | -17% | -7%
CCC(=O)Nc1nc(C)c(-c2csc(Nc3cccc(O)c3)n2)s1 | -19% | . | 83 | 7.1µM* | . | -14%
CCC1(CC)C(=O)NC(=O)NC1=S | . | -9% | -20 | 16% | -5% | -14%
CCSc1nc(-c2ccc(OC)cc2)ccc1C#N | -8% | . | 26 | 10µM* | . | -24%
Cc1cccc(C(=O)N2CCc3cc(CNC(=O)COc4ccc(Cl)cc4)ccc32)c1 | . | i | 20 | . | -10% | -18%
S=C(NNc1ccc2ccccc2c1)NC1CCCCC1 | -12% | -14% | -60* | -13% | -24% | 41%
CC(C)(C)C(=O)c1cn(CC(=O)O)c2ccccc12 | -5% | i | -8 | 10µM* | -12% | 7%
CC(CCc1ccccc1)NC(=O)COC(=O)c1ccc(NC(N)=O)cc1 (stereo not drawn) | 0% | . | -71* | -13% | . | -23%
COc1ccc(OC)c(C(Cc2ccnc3ccccc23)Cc2ccnc3ccccc23)c1 | . | 14% | . | . | -19% | .
COc1ccc(-c2noc(CNC(=O)c3ccco3)n2)cc1 | . | -6% | 9 | . | -12% | 5%
COc1ccc(C(=O)NCCn2cc(SCC(=O)Nc3ccccc3)c3ccccc32)cc1OC | . | 2% | -14 | . | 7% | -22%
